Laboratory results as given in PubChem BioAssay (NCI).
Compounds without any hit were thinned out: in the full panel of roughly 83,000, 20% have a hit.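 Assay: single dose, 48 h. Readout: percent growth (0 = no net growth; negative = cell death). Active: <10.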 Unmarked numbers belong to inactive results. Activity calls are given as the source filed them.

Test system: CCRF-CEM leukemia
Assay: NCI-60 one-dose screen, 48 h (100 = growth as untreated, 0 = no growth, -100 = all killed)
Details: 10 µM unless noted

Compound	growth
COc1cc(CNS(=O)(=O)c2ccc(C)cc2)ccc1OCc1cn(-c2ccc(Br)cc2)nn1	90.4%
Cc1ccc(Cl)cc1Nc1nc(C(F)(F)F)ccc1C(=O)N/N=C/c1cccnc1	10.6%
COc1cc2c(c(OC)c1OC)-c1ccc(OC)c(=O)cc1[C@@H](NC(=O)CCl)CC2	15.3%
Fc1ccc(Nc2nc3nonc3nc2Nc2ccc(I)cc2)cc1	1.66% (active)
CO[C@H]1/C=C(/C)CCC[C@H](C)[C@H](O)[C@@H](C)C(=O)C(C)(C)[C@@H](O)CC(=O)O[C@@H]1/C(C)=C/c1csc(C)n1	25.7%
COCCn1c(-c2csc(-c3cn(C)c4ccc(OC)cc34)n2)cc2cccnc21	41.3%
CCNc1nc(-c2ccc(Cl)c(OC)c2)c(-c2ccnc(NCCCNS(=O)(=O)c3ccc(Cl)cc3)n2)s1	31.6%
O=C1COCCN1c1ccc(Nc2nc(Cl)nc(OCc3cn(Cc4ccccc4)nn3)n2)cc1	60%
N#Cc1c(-c2ccc(Cl)cc2)nc(SCC(=O)NC2=NN=C(c3ccccc3)CS2)[nH]c1=O	63.8%
Cc1cc2c(O)c(-c3cccc(Cl)c3)c3sc(=O)oc3c2cc1C	44.8%
CC1=C(CCC(C)N(C)Cc2ccc(OCCCN3CCCC3)cc2)C(C)(C)CCC1 (stereo not drawn)	11.1%
N#Cc1cccc(-c2c(-c3ccc4ccccc4c3)oc3ccccc3c2=O)c1	27.6%
Cc1nc2sc(C(=O)Nc3ccccc3)c(N)c2cc1C(=O)c1ccccc1	8.47% (active)
